Test results: PubChem BioAssay (Tox21)
Several values for one entry are separate records, joined by “and”; a condition that tells them apart may be missing. Identical values can stand only once. Inconclusive results are not listed. Where a structure was tested more than once in an assay, its records may differ in their call. Activity calls are given as the source filed them. Unless noted, the call rests on the fitted dose curve; in most records, active means well fitted curve in the direction sought with a large enough effect in the repeat runs; inconclusive means weak or mixed curves; inactive means no such curve, though single readings can be large; an effect the other way counts as inactive or inconclusive.

What was measured:
[1] = target: Thyrotropin receptor (Homo sapiens) (UniProt P16473); assay: qHTS assay to identify small molecule agonists of the thyroid stimulating hormone receptor (TSHR) signaling pathway (AID 1224843; calls by dose curve; further: nearly all actives have a fitted effect of over 45% in size; further: potency means the concentration at half of the fitted maximal effect)
How it was run: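 TSHR-expressing HEK293 cells (800 per well) were exposed to compounds for 30 min at room temperature. cAMP was then detected by HTRF competition with cAMP-d2 and anti-cAMP cryptate, read after 1 h at room temperature. Fifteen concentrations, triplicate.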

[2] = qHTS assay to identify small molecule agonists of the hypoxia (HIF-1) signaling pathway - cell viability counter screen (AID 1224844; calls by dose curve; further: nearly all actives have a fitted effect of over 50% in size; further: potency means the concentration at half of the fitted maximal effect)
How it was run: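 ME-180 HRE-bla cells, 2,000/well, 0.5% dialyzed FBS; 5 hr settle, 17 hr compound at 37C/5% CO2; CCF4-AM reporter read first, then CellTiter-Glo luminescence after 30 min RT.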

[3] = qHTS assay to identify small molecule agonists of the hypoxia (HIF-1) signaling pathway (AID 1224846; active means well fitted activation curve with a large enough effect in the signal ratio in the repeat runs, not every such curve was filed as active; the % refers to the signal ratio)
How it was run: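 Cell line: CellSensor HRE-bla ME-180; 2,000 cells/well; 0.5% dialyzed FBS; 5 h preincubation; DMSO compound pin transfer; 17 h, 37C, 5% CO2; CCF4-AM added; bla FRET signal scored for activation.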

[4] = qHTS assay to identify small molecule agonists of H2AX - cell viability counter screen (AID 1224847; calls by dose curve; further: nearly all actives have a fitted effect of over 30% in size; further: potency means the concentration at half of the fitted maximal effect)
How it was run: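 Viability of CHO-K1 (wild type) cells after 3 hr compound exposure was measured by CellTiter-Glo luminescence.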

[5] = qHTS RealTime-Glo MT Cell Viability Assay in HepG2 cells - 24 hour (AID 1224867); further: nearly all actives have a fitted effect of over 50% in size
How it was run: (§1)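 HepG2 suspension premixed with RealTime-Glo reagents is plated at 600 cells per well and left 5 h at 37 C/5% CO2. Compounds in DMSO then go in, and bioluminescence reflecting viable cell number is recorded over 40 h.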

[6] = A CellTox Green Cytotoxicity Assay to monitor cytotoxicity in HEK293 cells - 0 hour (AID 1224869); further: nearly all actives have a fitted effect of over 50% in size
How it was run: (§2)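 Nonlytic real-time cytotoxicity: HEK293 + CellTox Green reagent plated, 5 h preincubation, pintool compound addition (23 nL in DMSO), 37 C for 40 h, fluorescence measured at successive time points.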

[7] = qHTS RealTime-Glo MT Cell Viability Assay in HepG2 cells - 40 hour (AID 1224870); further: nearly all actives have a fitted effect of over 50% in size; further: potency means the concentration at half of the fitted maximal effect
How it was run: (§3)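 HepG2 cells mixed with RealTime-Glo MT reagents (NanoLuc plus cell-permeant prosubstrate) were seeded at 600 cells/well, incubated 5 h at 37 C/5% CO2, then pinned with compounds in DMSO; nonlytic luminescence tracked viability during 40 h treatment.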

[8] = A CellTox Green Cytotoxicity Assay to monitor cytotoxicity in HEK293 cells - 40 hour (AID 1224871); further: nearly all actives have a fitted effect of over 45% in size; further: potency means the concentration at half of the fitted maximal effect
How it was run: as §2

[9] = qHTS RealTime-Glo MT Cell Viability Assay in HEK293 cells - 16 hour (AID 1224872); further: nearly all actives have a fitted effect of over 50% in size; further: potency means the concentration at half of the fitted maximal effect
How it was run: (§4)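 Reads taken at 0, 8, 16, 24, 32 and 40 h from the same wells. HEK293 cells (600/well) carried RealTime-Glo reagents from seeding, with compound added after a 5 h settle at 37 C.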

[10] = qHTS RealTime-Glo MT Cell Viability Assay in HepG2 cells - 8 hour (AID 1224873); further: nearly all actives have a fitted effect of over 55% in size
How it was run: as §3

[11] = A CellTox Green Cytotoxicity Assay to monitor cytotoxicity in HEK293 cells - 24 hour (AID 1224875); further: nearly all actives have a fitted effect of over 45% in size
How it was run: as §2

[12] = A CellTox Green Cytotoxicity Assay to monitor cytotoxicity in HepG2 cells - 16 hour (AID 1224876); further: nearly all actives have a fitted effect of over 45% in size
How it was run: (§5)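 Read-out is fluorescence of a cyanine dye excluded from live cells that stains DNA of dead HepG2 cells, with signal proportional to cytotoxicity. Plates were read at 0, 8, 16, 24, 32 and 40 h after compound addition.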

[13] = qHTS RealTime-Glo MT Cell Viability Assay in HepG2 cells - 32 hour (AID 1224877); further: nearly all actives have a fitted effect of over 55% in size; further: potency means the concentration at half of the fitted maximal effect
How it was run: as §1

[14] = A CellTox Green Cytotoxicity Assay to monitor cytotoxicity in HepG2 cells - 24 hour (AID 1224878); further: nearly all actives have a fitted effect of over 45% in size; further: potency means the concentration at half of the fitted maximal effect
How it was run: as §5

[15] = A CellTox Green Cytotoxicity Assay to monitor cytotoxicity in HepG2 cells - 40 hour (AID 1224879); further: nearly all actives have a fitted effect of over 40% in size; further: potency means the concentration at half of the fitted maximal effect
How it was run: as §5

[16] = qHTS assay to identify small molecule agonists of H2AX (AID 1224845; active means well fitted activation curve with a large enough effect in the signal ratio in the repeat runs, not every such curve was filed as active; the % refers to the signal ratio)
How it was run: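 Wild-type CHO-K1 cells plated overnight, then exposed 3 hr at 37C to compounds at 15 concentrations (0.76% DMSO). Lysed, then HTRF anti-pH2AX(S139)-cryptate/anti-H2AX-d2 detection after 24 hr at room temperature; emissions 665 and 620 nm.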

[17] = qHTS RealTime-Glo MT Cell Viability Assay in HEK293 cells - 32 hour (AID 1224868); further: nearly all actives have a fitted effect of over 50% in size; further: potency means the concentration at half of the fitted maximal effect
How it was run: as §4

[18] = qHTS RealTime-Glo MT Cell Viability Assay in HEK293 cells - 40 hour (AID 1224874); conditions: RealTime-Glo luminescence; max response: stronger effect = lower value; further: nearly all actives have a fitted effect of over 50% in size; further: potency means the concentration at half of the fitted maximal effect
How it was run: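 Cells were seeded together with NanoLuc luciferase and a prosubstrate that viable cells reduce to a luciferase substrate. After a 5 h incubation at 37 C/5% CO2, compounds were added and luminescence was measured repeatedly during 40 h of treatment.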

[19] = qHTS assay to identify small molecule antagonists of the estrogen related receptor (ERR) signaling pathway from Tox21 library (AID 1224848); further: nearly all actives have a fitted effect of over 50% in size; further: potency means the concentration at half of the fitted maximal effect
How it was run: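 Cells: ERR line, 2,000/well; 6 h preincubation 37 C/5% CO2. Cpd in DMSO via pin tool; 18 h, 37 C. ONE-Glo, 30 min RT, luminescence.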

[20] = qHTS assay to identify small molecule agonists of the estrogen related receptor (ERR) signaling pathway from Tox21 library (AID 1224849; calls by dose curve; further: nearly all actives have a fitted effect of over 15% in size); conditions: ERR reporter cell line, ONE-Glo luciferase, 18 h; at 92.4 µM (top of the series)
How it was run: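 ERR cells, 6 h pre-incubation 37 C/5% CO2; cpd in DMSO pinned; 18 h 37 C; ONE-Glo added, 30 min RT; luminescence read. Agonist mode, qHTS.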
On the % scale 0 is the no-effect control and ±100 the full control effect.

Thyrotropin receptor (Homo sapiens), sequence (P16473 whole entry, looked up): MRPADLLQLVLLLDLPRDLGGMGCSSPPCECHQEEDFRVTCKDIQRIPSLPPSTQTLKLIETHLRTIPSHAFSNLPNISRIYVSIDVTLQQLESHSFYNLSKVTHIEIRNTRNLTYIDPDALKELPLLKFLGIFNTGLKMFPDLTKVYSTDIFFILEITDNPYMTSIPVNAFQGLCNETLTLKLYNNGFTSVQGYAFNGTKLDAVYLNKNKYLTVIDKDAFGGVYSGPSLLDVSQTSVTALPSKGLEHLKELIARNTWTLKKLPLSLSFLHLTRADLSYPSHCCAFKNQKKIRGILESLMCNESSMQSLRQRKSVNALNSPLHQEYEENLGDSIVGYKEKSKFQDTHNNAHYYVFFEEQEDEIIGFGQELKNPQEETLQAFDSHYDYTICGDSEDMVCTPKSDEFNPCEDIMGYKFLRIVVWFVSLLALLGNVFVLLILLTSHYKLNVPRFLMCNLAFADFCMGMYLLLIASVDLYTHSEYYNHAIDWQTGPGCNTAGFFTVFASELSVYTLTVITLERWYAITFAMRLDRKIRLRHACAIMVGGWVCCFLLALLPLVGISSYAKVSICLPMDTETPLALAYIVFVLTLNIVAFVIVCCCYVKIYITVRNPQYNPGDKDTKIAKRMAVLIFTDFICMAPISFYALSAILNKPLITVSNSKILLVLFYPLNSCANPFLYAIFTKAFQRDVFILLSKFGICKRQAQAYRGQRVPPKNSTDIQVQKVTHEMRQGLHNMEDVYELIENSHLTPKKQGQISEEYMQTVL

O=C(NC(=O)c1c(F)cccc1F)Nc1ccc(Cl)cc1
inactive: Potency [1] | Potency [2] | outcome [3] | Potency [4] | Potency [5] | Potency [6] | Potency [7] | Potency [8] | Potency [9] | Potency [10] | Potency [11] | Potency [12] | Potency [13] | Potency [14] | Potency [15]

CC(C)=CC1C(C(=O)OCc2coc(Cc3ccccc3)c2)C1(C)C (stereo not given)
inactive: Potency [2] | Potency [16] | outcome [3] | Potency [5] | Potency [17] | Potency [6] | Potency [7] | Potency [8] | Potency [9] | Potency [10] | max response [18] -17.8% | Potency [11] | Potency [12] | Potency [13] | Potency [14] | Potency [15]

O=C(CCl)c1ccccc1
inactive and 54.9 µM (active): Potency [8]
inactive: Potency [2] | outcome [3] | Potency [5] | Potency [6] | Potency [7] | Potency [10] | max response [18] -7.31% | Potency [11] | Potency [12] | Potency [13] | Potency [14] | Potency [15]
active: Potency [1] 69.6 µM | Potency [18] 43.6 µM
inactive and 49 µM (active): Potency [17] | Potency [9]

O=C(O)CC[N+](=O)[O-]
inactive: Potency [2] | Potency [4] | Potency [5] | Potency [17] | Potency [6] | Potency [7] | Potency [8] | Potency [9] | Potency [10] | max response [18] 0.345% and -3.12% | Potency [11] | Potency [12] | Potency [13] | Potency [14] | Potency [15]

N[C@@H](Cc1ccc(N(CCCl)CCCl)cc1)C(=O)O
inactive: Potency [1] | Potency [4] | Potency [5] | Potency [6] | Potency [8] | Potency [9] | Potency [10] | Potency [11] | Potency [12] | Potency [13]
active: Potency [2] 23.5 µM and 23.9 µM | Potency [17] 5.27 µM | Potency [18] 4.69 µM

O=C1C=CC(=O)C=C1
inactive: Potency [1] | Potency [4] | Potency [5] | Potency [17] | Potency [6] | Potency [7] | Potency [8] | Potency [9] | Potency [10] | max response [18] 13.4% | Potency [11] | Potency [13] | Potency [14] | Potency [15]
active: Potency [2] 49.2 µM and 49 µM

Cc1ccccc1[N+](=O)[O-]
inactive: Potency [1] | Potency [2] | outcome [3] | Potency [4] | Potency [5] | Potency [17] | Potency [6] | Potency [8] | Potency [9] | Potency [10] | max response [18] 1.02% and 16.9% | Potency [11] | Potency [13] | Potency [14] | Potency [15]

CC(C)(C)c1ccccc1O
active: Potency [8] 39.4 µM | Potency [14] 49.5 µM | Potency [15] 49.5 µM and 49 µM
inactive: Potency [2] | outcome [3] | Potency [5] | Potency [17] | Potency [6] | Potency [7] | Potency [9] | Potency [10] | max response [18] -18.3% and -0.927% | Potency [13]

O=S(=O)(Oc1ccc(Cl)cc1)c1ccc(Cl)cc1
inactive: Potency [1] | Potency [2] | outcome [3] | Potency [19] | activity change, positive = activation [20] -19.6% and -8.56% | Potency [5] | Potency [17] | Potency [6] | Potency [7] | Potency [8] | Potency [9] | Potency [10] | max response [18] -23.5% and -4.71% | Potency [11] | Potency [13] | Potency [14] | Potency [15]

O=C(O)C(F)(F)C(F)(F)C(F)(F)C(F)(F)C(F)(F)C(F)(F)C(F)(F)F
inactive: Potency [1] | Potency [16] | outcome [3] | Potency [4] | Potency [5] | Potency [17] | Potency [6] | Potency [8] | Potency [9] | Potency [10] | max response [18] -9.47% and 7.44% | Potency [11] | Potency [12] | Potency [13] | Potency [14] | Potency [15]

Cc1c(COC(=O)[C@@H]2[C@H](/C=C(\Cl)C(F)(F)F)C2(C)C)cccc1-c1ccccc1
active: Potency [17] 21.4 µM | Potency [18] 19.1 µM
inactive: Potency [2] | Potency [16] | outcome [3] | Potency [5] | Potency [6] | Potency [8] | Potency [10] | Potency [11] | Potency [13] | Potency [14] | Potency [15]

ClC1C(Cl)C(Cl)C(Cl)C(Cl)C1Cl (stereo not given)
inactive and 38.9 µM (active): Potency [15]
inactive and 49 µM (active): Potency [9]
inactive and 43.6 µM (active): Potency [14]
inactive and 48.6 µM (active): Potency [19]
inactive: Potency [2] | outcome [3] | Potency [5] | Potency [6] | Potency [7] | Potency [10] | Potency [13]
active: Potency [18] 54.9 µM
inactive and 54.9 µM (active): Potency [17]

CCCCCc1cc(O)cc(O)c1
inactive: Potency [1] | Potency [2] | outcome [3] | Potency [6] | Potency [11] | Potency [12]
inactive and 49 µM (active): Potency [7] | Potency [13]
active: Potency [4] 113 µM | Potency [17] 24.5 µM | Potency [9] 24.5 µM | Potency [18] 24.5 µM
